# Laboratory results reported in PubChem BioAssay (Tox21).
# Results filed as inconclusive are left out. Calls of active or inactive are those of the source. The call rests on the fitted dose curve; in most records, active means well fitted cell-killing curve with a large enough effect in the repeat runs; inconclusive means weak or mixed curves, or effect the other way; inactive means flat fitted curve, though single readings scatter.
# Experiment: cAMP Responsive Elements (CRE) small molecule agonists, cell-based qHTS assay: qHTS cell viability counter screen (AID 2060914); further: nearly all actives have a fitted effect of over 50% in size
# Details: CRE-bla HEK293T viability, CellTiter-Glo luminescence, 5 h; series mostly up to 92.4 µM; activity change, negative = cytotoxicity: at the top concentration
# Method in brief: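 HEK 293T CRE-bla; DMEM + 10% dialyzed FBS, 25 mM HEPES; 18 h pre-incubation; compound 3 h, 37 °C/5% CO2; CellTiter-Glo added after reporter read; luminescence after 30 min RT.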
# On the % scale 0 is the no-effect control and ±100 the full control effect.
SMILES,"activity change, negative = cytotoxicity",Potency
Cc1ccc(-c2ncc(Cl)cc2-c2ccc(S(C)(=O)=O)cc2)cn1,1.89% [at 42.5 µM] (inactive),–
CC(=O)OCC(=O)[C@@]1(O)[C@H](OC(C)=O)C[C@H]2[C@@H]3CCC4=CC(=O)C=C[C@]4(C)[C@@]3(F)[C@@H](O)C[C@@]21C,4.21% [at 42.5 µM] (inactive),–
COc1ccc(-c2cc(=S)ss2)cc1,-1.94% [at 42.5 µM] (inactive),–
CCOC(=O)c1ccccc1O,-3.67% [at 42.5 µM] (inactive),–
O=C1NCC2(CCN(CCc3ccccc3)CC2)O1,2.74% [at 42.5 µM] (inactive),–
Cc1ccccc1C(=O)Nc1ccc(C(=O)N2CCCC(O)c3cc(Cl)ccc32)c(C)c1 (centres undefined),6.13% [at 42.5 µM] (inactive),–
COc1ccc(CCO)cc1,12% (inactive),–
CCCCCCCCCC#N,0.671% (inactive),–
O=C(O)C(O)[C@H](O)[C@@H](O)[C@H](O)[C@H](O)CO (some centres undefined),1.1% (inactive),–
Nc1cc(S(=O)(=O)O)cc2cc(S(=O)(=O)O)cc(O)c12,–,inactive
O=C(CCCN1CCC(O)(c2cccc(C(F)(F)F)c2)CC1)c1ccc(F)cc1,10.2% [at 42.5 µM] (inactive),–
FC(F)(F)/C(=N\OCC1OCCO1)c1ccc(Cl)cc1,0.0783% (inactive),–
CC1=C2[C@@H]([C@H](C)CC[C@H]2/C=C(\C)C(=O)O)[C@H](O)C1,-2.79% (inactive),–
CCCCCCCCC(CO)CCCCCC (centres undefined),6.24% (inactive),–
Cc1ccc(Br)cc1,2.9% (inactive),–
c1ccc2cc3c(ccc4ccccc43)cc2c1,–,inactive
CC(=O)OCc1ccco1,–,inactive
O=C(Nc1cccc2c(=O)cc(-c3nn[nH]n3)oc12)c1ccc(OCCCCc2ccccc2)cc1,-10.2% [at 42.5 µM] (inactive),–
N[C@@H](Cc1c[nH]c2ccc(O)cc12)C(=O)O,–,inactive
NC(=O)c1ccc([N+](=O)[O-])cc1,9.66% (inactive),–

SMILES,"activity change, negative = cytotoxicity",Potency
COc1ccnc(CS(=O)c2nc3cc(OC(F)F)ccc3[nH]2)c1OC (centres undefined),-3.03% (inactive),–
CCN(CC)c1ccc2c(C)cc(=O)oc2c1,-5.05% (inactive),–
CC(=O)CC/C=C(\C)CC/C=C(\C)CC/C=C(\C)CCC=C(C)C,0.619% [at 42.5 µM] (inactive),–
CCCCCN(CCCOC)C(=O)C(CCC(=O)O)NC(=O)c1ccc(Cl)c(Cl)c1 (centres undefined),-6.21% [at 42.5 µM] (inactive),–
CCC(=O)O[C@]1(C(=O)SCF)[C@H](C)C[C@H]2[C@@H]3C[C@H](F)C4=CC(=O)C=C[C@]4(C)[C@@]3(F)[C@@H](O)C[C@@]21C,3.07% [at 42.5 µM] (inactive),–
COc1ccc(/C=C/C(=O)c2ccc(OC)cc2OC)cc1,11.7% [at 42.5 µM] (inactive),–
Nc1cc(S(=O)(=O)O)ccc1O,-1.7% (inactive),–
COc1cc(/C=C/c2ccccc2)oc(=O)c1,-2.81% (inactive),–
CC(=O)/C=C/C=C1/C2CCC(C2)C1(C)C (centres undefined),1.12% [at 42.5 µM] (inactive),–
CCCCCCCCCCCCCCCC(=O)NCCO,-18.7% [at 42.5 µM] (inactive),–
CC1(C)[C@@H]2CC[C@]3(C2)[C@@H]1C(=O)CCC3(C)C,3.56% (inactive),–
CCCCCCCCCCCC[N+](C)(C)CCCCCCCCCCCC,0.495% (inactive),–
CCCCCCCCOC(=O)CCCCCCCCC(=O)OCCCCCCCC,2.05% (inactive),–
CCOC(=O)CC#N,-9.88% (inactive),–
CC(O)CN(CCN(CC(C)O)CC(C)O)CC(C)O (centres undefined),–,inactive
CCN1CCC[C@H]1CNC(=O)c1c(OC)ccc(Br)c1OC,-6.39% [at 42.5 µM] (inactive),–
O=C1CCC(=O)N1,-1.86% (inactive),–
COc1ccc(CCN(C)CCCC(C#N)(c2ccc(OC)c(OC)c2)C(C)C)cc1OC (centres undefined),–,inactive
CCO[Si](CCCSSSSCCC[Si](OCC)(OCC)OCC)(OCC)OCC,-21% (inactive),–
